Compound activity (PubChem)
Akt phos inh: Akt phosphorylation inhibition. Neuro2A IGF-stimulated pAkt S473 HTRF, 20 min; hits give low values. activity change, % for hits at 50 µM. 360,000 tested, 0.32% active; in the data active = activity change below about -80%; inconclusive = mostly about -51% to -80%; note: % is set by controls: 0 for no effect and ±100 for the full control effect
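Neuro2A cells in DMEM with 0.5% FBS, overnight at 37 deg C, given compound at single 50 µM final, then IGF (6 nM final) for 20 min at 37 deg C. Lysed; phospho-Akt Ser473 by HTRF after 24 h, 665/615 ratio.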
gsp agonist: agonists of gsp mutant (McCune-Albright syndrome); gsp mutant cells, cAMP HTRF, 30 min; Potency, µM (highest dose often 76.9 µM), inactives show at the top dose activation (cAMP increase), hits mostly activators; 340,000 tested, 0.13% active; AID 624287; active = well fitted activation curve with a large enough effect; inconclusive = small, poorly fitted or top-dose-only effect, or another doubt; inactive = no such curve, though single readings can be large or run the other way; cell line not stated here;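 note: phosphodiesterase inhibitor Ro 20-1724 added with compounds to block cAMP breakdown; potency is the fitted concentration of half-maximal effect; nearly all actives have a fitted effect of over 60% in size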
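Cells stably selected in G418 were plated at 2000/well, grown 16-24 hr, then given compounds in DMSO with the PDE inhibitor […] (300 uM solution added) for 30 min at 37C; cAMP was read by HTRF.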
RXFP1 ag: agonists of human relaxin receptor RXFP1. HEK293T-RXFP1 cAMP TR-FRET, 30 min; response scale: percent of porcine relaxin response, buffer zero. Potency, µM (doses to about 57.5 µM), inactives show at the top dose activation, actives largely listed as activators. 370,000 tested, 0.3% active; active = well fitted activation curve with a large enough effect; inconclusive = small, poorly fitted or top-dose-only effect; note: potency is the fitted concentration of half-maximal effect; % is set by controls: 0 for no effect and ±100 for the full control effect; nearly all actives have a fitted effect of over 60% in size
Target sequence (Q9HBX9 whole entry, looked up): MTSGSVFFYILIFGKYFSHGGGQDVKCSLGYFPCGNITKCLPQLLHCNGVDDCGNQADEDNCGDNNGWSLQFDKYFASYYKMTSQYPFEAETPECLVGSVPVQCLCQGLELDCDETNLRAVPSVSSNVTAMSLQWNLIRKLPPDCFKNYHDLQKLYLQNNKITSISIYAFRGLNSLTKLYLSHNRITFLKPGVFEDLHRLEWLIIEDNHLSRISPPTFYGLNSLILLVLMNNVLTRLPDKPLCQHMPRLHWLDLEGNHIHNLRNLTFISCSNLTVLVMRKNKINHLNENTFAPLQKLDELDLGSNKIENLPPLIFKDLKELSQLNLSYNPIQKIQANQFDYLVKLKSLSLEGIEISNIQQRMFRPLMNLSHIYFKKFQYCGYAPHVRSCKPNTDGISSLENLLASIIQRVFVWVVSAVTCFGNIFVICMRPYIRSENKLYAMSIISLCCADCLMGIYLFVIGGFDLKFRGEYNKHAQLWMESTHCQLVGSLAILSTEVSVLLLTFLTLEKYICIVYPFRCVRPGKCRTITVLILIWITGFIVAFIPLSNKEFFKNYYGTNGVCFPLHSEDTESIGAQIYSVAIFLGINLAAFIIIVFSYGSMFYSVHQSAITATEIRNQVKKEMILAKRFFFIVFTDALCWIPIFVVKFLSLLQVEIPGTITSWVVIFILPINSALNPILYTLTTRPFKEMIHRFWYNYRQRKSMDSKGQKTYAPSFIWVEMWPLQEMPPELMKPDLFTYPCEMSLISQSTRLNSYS
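Agonist response is measured as cAMP accumulation in an RXFP1-transfected HEK293T line under PDE4 inhibition. Values are scaled between buffer-only and 29 nM porcine relaxin, and EC50s come from standard Hill equation fits.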
gsp antagonist: antagonists of gsp mutant (McCune-Albright syndrome) | AID 624288 | gsp-mutant cells, cAMP HTRF, 30 min | Potency, µM (doses to about 76.9 µM), for inactives: top-dose activity change, negative = inhibition, hits mostly inhibitors | 340,000 tested, 0.4% active; calls by dose curve; cell line not stated here;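 note: intracellular cAMP measured with PDE inhibitor Ro 20-1724 present during compound exposure; potency is the fitted concentration of half-maximal effect; % is set by controls: 0 for no effect and ±100 for the full control effect; nearly all actives have a fitted effect of over 65% in size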
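Measurement of cellular cAMP by homogeneous time-resolved fluorescence following a 30 min compound exposure at 37C. The PDE inhibitor […] was present throughout; the assay buffer was DPBS with 0.05% BSA and 0.005% Tween 20.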
RXFP1 antag: RXFP1 (human) relaxin receptor antagonism; Q9HBX9; HEK293-RXFP1, relaxin-stimulated cAMP HTRF, 30 min; hits give low values; activity change, negative = inhibition, % at 57.5 µM; 350,000 tested, 0.59% active;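 active = activity change of -60% or lower, but not beyond a set lower limit; inconclusive = change between -60% and -40%, or beyond the set limit; inactive = change above -40%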; note: % is set by controls: 0 for no effect and ±100 for the full control effect
ClpP mod: qHTS Assay for Activators of ClpP; ATP-dependent Clp protease proteolytic subunit (Bacillus subtilis (strain 168)), P80244; purified B. subtilis ClpP, FRET peptide cleavage, 20 min; Potency, µM (series often up to 57.5 µM), for the others: top-dose activity change, negative = active; 340,000 tested, 1.9% active; AID 651965, 2013; active = well fitted falling curve with a large enough effect; inconclusive = small, poorly fitted or top-dose-only effect; inactive = no such curve, though single readings can be large or run the other way; note: potency is the fitted concentration of half-maximal effect; the source files actives as falling curves though it sought activators and does not explain the sign; nearly all actives have a fitted effect of over 65% in size
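Purified B. subtilis ClpP, 10 microg/mL final in Tris/HCl pH8 with KCl, BSA, glycerol and Tween-20, cleaved an Abz/nitrotyrosine-quenched decapeptide. Fluorescence (ex 320, em 430) was read at 0 and 20 min at room temperature. Delta was normalized to 5.8 microM ADEP and DMSO/no-enzyme controls.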
* = called active by the depositor; [ ] = another dose, or the depositor's remark. Shown are actives, neighbours in structure and some others; about 2.7% of the full set was active somewhere.

Results for CC1(C)C2CCC1(CS(=O)(=O)NC(CC(=O)O)c1cccc(Br)c1)C(=O)C2 (configuration not stated) ?
Akt phos inh: inactive; gsp agonist: -6%[15.4 µM]; RXFP1 ag: -5%; gsp antagonist: -10%; RXFP1 antag: -8

What do the screens show for `COC(=O)c1cc(C)c(C)cc1NC1OC(CO)C(O)C1O` (configuration not stated)?
Akt phos inh: inactive; gsp agonist: 3%; gsp antagonist: 9%; RXFP1 antag: 1; ClpP mod: 3.5µM*

What do the screens show for `C=C[C@H](CC(C)C)N(Cc1ccccc1)S(=O)(=O)N(Cc1ccccc1)[C@H](C=C)CC(C)C`?
ClpP mod: -1%

How did OC1(c2cccc(C(F)(F)F)c2)CCN(c2ncnc3c2[nH]c2ccc(F)cc23)CC1 do in these assays?
Akt phos inh: inactive; gsp agonist: -27%; RXFP1 ag: 4%; gsp antagonist: 25µM*; RXFP1 antag: -89*; ClpP mod: inconclusive

What do the screens show for `O=C(OCc1nnc(-c2ccccc2)o1)c1cn(-c2ccccc2)nc1-c1ccccc1`?
Akt phos inh: inactive; gsp agonist: 17%; RXFP1 ag: 0%; gsp antagonist: -4%; RXFP1 antag: -9; ClpP mod: 10µM*

What do the screens show for `CC(CCc1ccccc1)NC(=O)COC(=O)c1cccc2ccccc12` (configuration not stated)?
Akt phos inh: inactive; gsp agonist: -19%; RXFP1 ag: 2%; gsp antagonist: -5%; RXFP1 antag: -4; ClpP mod: 25µM*

Results for Cc1nn(-c2ccccc2)c(C)c1/C=N/NC(=O)c1cc(-c2cccs2)[nH]n1 ?
Akt phos inh: inactive; gsp agonist: inconclusive; RXFP1 ag: 2%; gsp antagonist: 17%; RXFP1 antag: -2; ClpP mod: -5%

How did C=C(C)Cn1c(SCC(=O)Nc2cccc(C)c2)nc2sc3c(c2c1=O)CCCC3 do in these assays?
RXFP1 ag: -2%; RXFP1 antag: -8; ClpP mod: 0%

Results for N#C/C(=C\c1c(Cl)cccc1Cl)c1nc2ccccc2o1 ?
Akt phos inh: inactive; gsp agonist: inconclusive; RXFP1 ag: 1%; gsp antagonist: 1%; ClpP mod: 4µM*

Results for CCCn1c(=O)[nH]c(=O)c2c1nc(-c1ccccc1OC(F)F)n2CCOC ?
Akt phos inh: inactive; gsp agonist: -10%; RXFP1 ag: 2%; gsp antagonist: -4%; RXFP1 antag: -6; ClpP mod: 25µM*

Results for CCN(C(=O)Cn1c(=O)oc2cc(S(=O)(=O)N3CCCC3)ccc21)c1cccc(C)c1 ?
RXFP1 ag: 0%; RXFP1 antag: 3; ClpP mod: 1%

What do the screens show for `Cc1ccc2c(c1)[nH]c1c(=O)n(Cc3ccccn3)cnc12`?
Akt phos inh: inactive; gsp agonist: inconclusive; RXFP1 ag: 1%; gsp antagonist: 8%; RXFP1 antag: 0; ClpP mod: 32µM*

Results for Cc1c(NC(=O)COC(=O)c2ccc[nH]c2=O)c(=O)n(-c2ccccc2)n1C ?
Akt phos inh: inactive; gsp agonist: -14%[15.4 µM]; RXFP1 ag: 0%; gsp antagonist: 18%; RXFP1 antag: -6; ClpP mod: 18µM*

How did O=C1CC(c2cccc(Cl)c2)Cc2nc(N3CCOCC3)ncc21 (configuration not stated) do in these assays?
Akt phos inh: inactive; gsp agonist: -1%; RXFP1 ag: 0%; gsp antagonist: 6%; RXFP1 antag: -8; ClpP mod: -19%

What do the screens show for `CCS(=O)(=O)N1CCc2cc(C(=O)Nc3ccc(Br)cc3F)ccc21`?
RXFP1 ag: -2%; ClpP mod: -2%

Results for CC(=O)Nc1ccc2ccc3cccc4ccc1c2c34 ?
Akt phos inh: inactive; gsp agonist: -8%; RXFP1 ag: 0%; gsp antagonist: 10%[15.4 µM]; RXFP1 antag: -11; ClpP mod: 14µM*

How did CCOc1ccc(-n2c(Cc3ccccc3)nnc2SCc2nc(-c3cccs3)no2)cc1 do in these assays?
RXFP1 ag: 1%; ClpP mod: 2%

How did O=C(CCOc1ccccc1)NO do in these assays?
ClpP mod: -1%

What do the screens show for `O=C(COc1ccc(Br)cc1)Nc1ccc(C(=O)OC2CCCCC2)cc1`?
RXFP1 ag: 5%; RXFP1 antag: -15; ClpP mod: -1%

What do the screens show for `CCc1nc(N)c(C#N)c(-c2ccccc2OC)c1C`?
Akt phos inh: inactive; gsp agonist: 0%; RXFP1 ag: 0%; gsp antagonist: -6%; RXFP1 antag: -8; ClpP mod: 28µM*

What do the screens show for `COCC(=O)Nc1ccccc1-c1ccccc1`?
Akt phos inh: inactive; gsp agonist: 14%; RXFP1 ag: 1%; gsp antagonist: -3%; RXFP1 antag: 10; ClpP mod: 0%

What do the screens show for `CCC(C(=O)Nc1nccs1)(C(F)(F)F)C(F)(F)F`?
Akt phos inh: inactive; gsp agonist: 5%; RXFP1 ag: 0%; gsp antagonist: 32µM*; RXFP1 antag: -6; ClpP mod: -2%

How did CC(=O)Nc1ccc2c3c(cccc13)C(=O)N(c1ccccc1)C2=O do in these assays?
Akt phos inh: inactive; gsp agonist: 35µM*; RXFP1 ag: 15%; gsp antagonist: -8%; RXFP1 antag: -18

How did O=C(c1ccc(N2CCN(C(=O)c3ccc(F)cc3F)CC2)cc1)c1cccc(F)c1 do in these assays?
Akt phos inh: inactive; gsp agonist: -1%; RXFP1 ag: -1%; gsp antagonist: 35µM*; RXFP1 antag: -3; ClpP mod: -3%

How did CCc1ccccc1N(C)C(=O)c1cc2c(Cl)nc3ccc(C)cc3c2s1 do in these assays?
RXFP1 ag: 3%; RXFP1 antag: -15; ClpP mod: 0%

Results for Fc1ccc(NC(=S)NC2CCN(Cc3ccccc3)CC2)cc1 ?
Akt phos inh: inactive; gsp agonist: -1%; RXFP1 ag: 0%; gsp antagonist: -3%; RXFP1 antag: -6; ClpP mod: 0%
